Experimental findings from PubChem BioAssay AID1851 (National Center for Advancing Translational Sciences (NCATS), 2009) are described below.

For orientation: AC50 means the concentration at which the activity in the assay is half-maximal.

“And” between values parts separate entries of the source, which are not always exact repeats. Equal entries are not always repeated. Among all 16,000 compounds or so, about 5,700 (36%) were called active. Roughly 24% stayed inconclusive and do not appear here. This is one part of the list. Unmarked numbers belong to inactive results. Calls follow the shape of the dose curve; as a rule, active = well fitted curve in the direction sought with a large enough effect; inconclusive = small, poorly fitted or top-dose-only effect, or effect the other way; inactive = no such curve, though single readings can be large or run the other way.
% is scaled to controls: 0 for no effect and ±100 for the full control effect.

Cytochrome P450 1A2 (Homo sapiens), sequence (P05177 whole entry, looked up): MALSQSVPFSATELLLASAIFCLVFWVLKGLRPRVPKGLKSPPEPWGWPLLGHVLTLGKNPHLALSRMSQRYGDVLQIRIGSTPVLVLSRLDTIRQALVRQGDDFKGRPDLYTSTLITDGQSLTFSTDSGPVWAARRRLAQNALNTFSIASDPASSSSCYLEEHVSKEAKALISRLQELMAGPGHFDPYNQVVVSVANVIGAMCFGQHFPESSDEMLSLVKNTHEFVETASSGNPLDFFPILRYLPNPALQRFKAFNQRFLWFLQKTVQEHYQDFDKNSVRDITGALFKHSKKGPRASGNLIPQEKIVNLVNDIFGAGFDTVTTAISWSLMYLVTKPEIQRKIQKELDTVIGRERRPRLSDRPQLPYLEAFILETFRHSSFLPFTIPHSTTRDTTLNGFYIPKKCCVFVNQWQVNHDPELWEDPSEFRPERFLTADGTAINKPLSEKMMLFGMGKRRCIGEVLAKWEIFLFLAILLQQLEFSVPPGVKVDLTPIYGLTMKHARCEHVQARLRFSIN

This experiment addresses Cytochrome P450 1A2 (Homo sapiens) (UniProt P05177). Briefly: Cytochrome panel assay with activity outcomes. The note with it: recombinant CYP, pro-luciferin dealkylation, luminescence, p450-cyp1a2; series mostly up to 57.1 µM.
With `CN1C(=O)C(=Cc2ccc(N3CCCCCC3)o2)C(=O)N(C)C1=S`, the AC50 is 1.58 µM (active). Regarding `C=C1C/C(=C\C)C(=O)O[C@@H]2CCN3CC=C(COC(=O)[C@@]1(C)O)[C@H]23`, the AC50 entry is “inactive”. For `NCc1cc(=O)[nH]o1`, the AC50 result was “inactive”. The same measure, in the same setting: the same measure for `COc1cc(C=C(C#N)C#N)cc(O)c1O`: 12.6 µM (active); for `Nc1nc2[nH]c(=O)cnc2c(=O)[nH]1`: “inactive”.

For the compound `O=C(NCP(=O)(O)O)c1cccnc1`, the activity, negative = inhibition was -11.9% [at 11.4 µM].

For `CCN1C[C@]2(C)CC[C@@H](O)[C@]34[C@@H]5CC6[C@@H](OC)C[C@@](O)([C@H]5[C@@H]6O)[C@@H](C[C@@H]23)[C@H]14`, the AC50 entry was “inactive”. The same measure, in the same setting: the same measure for `CC(=NCCN1CCOCC1)c1c(O)n(Cc2ccccc2)c(=O)[nH]c1=O`: “inactive”. Turning to `COc1cc2c3cc1Oc1cc(ccc1O)C[C@@H]1c4c(cc(OC)c(O)c4Oc4cccc(c4)C[C@H]3N(C)CC2)CC[N+]1(C)C`, the activity, negative = inhibition was -8.38% [at 25.6 µM]. In the case of `CC1=NN(c2ccc(S(=O)(=O)O)cc2C)C(=[OH+])[C@H]1N=Nc1cc(S(=O)(=O)O)ccc1C(=O)O.O.[Cr]`, the activity, negative = inhibition was -12.7% [at 11.4 µM].

As for `O=c1[nH]c(=O)n(CCc2ccc(F)cc2)c(O)c1C=NCCCN1CCOCC1`, the AC50 result is “inactive”. For the compound `C[N+]1(C)C2CC(OC(=O)C(CO)c3ccccc3)CC1[C@@H]1O[C@H]21` (stereo not given in full), the AC50 entry was “inactive”. In the case of `O=C(O)c1ccccc1-c1c2cc(Br)c(=O)cc-2oc2[c]([Hg])c(O)c(Br)cc12`, the AC50 was 15.8 µM (active). Turning to `CC[C@]1(c2cccc(O)c2)CCCCN(C)C1`, the AC50 result was “inactive”. The same measure, in the same setting: in the case of `O=[N+]([O-])c1ccc2nc(N3CCNCC3)ccc2c1` it was 2 µM (active).

For `C[N+]1([O-])[C@@H]2CC(OC(=O)[C@@H](CO)c3ccccc3)C[C@@H]1[C@H]1O[C@H]12` (stereo not given in full), the AC50 entry is “inactive”. As to `CCOC(=O)c1c(NC(=O)C(c2ccccc2)c2ccccc2)sc2c1C1CCN2CC1`, the AC50 entry is “inactive”.

`C/C=C1\C[N@@+]2(C)CC[C@@]34C(=C(C=O)[C@H]1C[C@H]32)Nc1ccccc14`: the activity, negative = inhibition was -4.2% [at 25.6 µM]. As for `c1ccc2c(c1)[I+]c1ccccc1-2`, the AC50 was 126 nM (active) and 20 nM (active). Regarding `N#C/C(=C\c1ccc(O)c(O)c1)C(=O)NCCCNC(=O)/C(C#N)=C/c1ccc(O)c(O)c1`, the AC50 result was “inactive”. Turning to `Clc1ccc(C2=CCC[C@H]3CC[C@@H]2N3)cn1`, the AC50 is 15.8 µM (active). Consider `CN(C)[C@@H]1C(=O)C(C(N)=O)=C(O)[C@]2(O)C(=O)C3=C(O)c4c(O)cccc4[C@@](C)(O)[C@H]3[C@H](O)[C@@H]12`, for which the AC50 entry was “inactive”. As for `N[C@@]1(C(=O)O)CC[C@H](C(=O)O)C1`, the AC50 result is “inactive”.

Turning to `Nc1nc(N)c(Cn2ccnc2)c(=O)[nH]1`, the activity, negative = inhibition was -19.7% [at 11.4 µM]. On to `COc1ccc(C(=O)OC2C[C@H]3CC[C@@H](C2)N3C)cc1OC` (stereo not given in full), for which the activity, negative = inhibition is -6.56% [at 25.6 µM]. `CC(C)(C)NC[C@H](O)c1cc(Cl)c(N)c(Cl)c1`: the activity, negative = inhibition is -1.17% [at 25.6 µM]. As for `C[C@@]12CC(=O)[C@H]3[C@@H](CCC4=CC(=O)CC[C@]43C)[C@H]1CCC2=O`, the AC50 result is “inactive”. As to `CCCC[N+]12CCC(CC1)C(C(=O)c1cccs1)C2` (stereo not given), the AC50 entry is “inactive”.

Consider `CCCCn1c(N)c(C(=O)NCc2cccs2)c2nc3ccccc3nc21`, for which the AC50 is 2.82 µM (active). For `Cc1cc(OC(=O)CCCNC(=O)OC(C)(C)C)c2c3c(c(=O)oc2c1)CCC3`, the AC50 was 2.24 µM (active). With `O=P(O)(O)c1ccccc1` (tested in a mixture with another compound), the activity, negative = inhibition is 7.14% [at 11.4 µM]. As to `Fc1ccccc1CCNCc1cccc(Cl)c1Cl`, the AC50 is 5.62 µM (active). Consider `CC(=O)OC1N=C(c2ccccc2)c2cc(Br)ccc2N(C)C1=O` (stereo not given), for which the AC50 entry is “inactive”. Consider `COc1ccc(Cl)cc1NC(=O)NCCCl`, for which the AC50 was 2.82 µM (active). Turning to `C[C@H](CN(C)C)C(C#N)(c1ccccc1)c1ccccc1`, the activity, negative = inhibition was -3.45% [at 2.29 µM]. Turning to `CC(C)[C@@]1(NC(=O)[C@@H]2C[C@H]3c4cccc5[nH]cc(c45)C[C@@H]3N(C)C2)O[C@@]2(O)[C@H]3CCCN3C(=O)[C@H](Cc3ccccc3)N2C1=O`, the AC50 result is “inactive”. Consider `C[C@]12CC[C@@H]3[C@H](CCC4=CC(=O)CC[C@]43C)[C@]1(O)CC[C@@]2(O)C(=O)CO`, for which the activity, negative = inhibition was 4.85% [at 2.29 µM]. In the case of `CN1C(=O)C(C2c3ccccc3C(=O)N2Cc2ccc([N+](=O)[O-])cc2)C(=O)N(C)C1=O` (stereo not given), the AC50 result was “inactive”.

Consider `C[C@@H]1C(=O)O[C@@H]2C[C@]34[C@H]5C[C@@H](C(C)(C)C)[C@@]36[C@@H](OC(=O)[C@@H]6O)O[C@@]4(C(=O)O5)[C@@]12O`, for which the AC50 entry was “inactive”. As for `N#CCCCC[N+]12CN3CN(CN(C3)C1)C2`, the activity, negative = inhibition is 15% [at 2.29 µM]. Consider `O=c1c2ccccc2nc(N2CCCC2)n1-c1ccc(Cl)cc1`, for which the AC50 is 5.01 µM (active). For `C1C[C@@H]2CN(CCCN3CCOCC3)[C@@H](C1)O2`, the activity, negative = inhibition is -10.8% [at 11.4 µM]. For `c1cncc(CNCCN2CCNCC2)c1`, the activity, negative = inhibition is 6.05% [at 11.4 µM].

As for `O=[N+]([O-])c1cc(-c2ccc([As](=O)(O)O)cc2)ccc1[As](=O)(O)O`, the activity, negative = inhibition is -10.9% [at 2.29 µM].

For the compound `C[C@H](CC(C#N)(c1ccccc1)c1ccccc1)N1CCCCC1`, the activity, negative = inhibition is 7.09% [at 2.29 µM]. On to `CN1[C@@H](C[C@@H](O)c2ccccc2)CCC[C@@H]1C[C@H](O)c1ccccc1`, for which the AC50 is 5.01 µM (active). On to `N[C@@H](Cn1ccc(=O)n(Cc2ccc(C(=O)O)cc2)c1=O)C(=O)O`, for which the AC50 result is “inactive”.

Take `Cc1cc(C)cc(NC(=S)NC2CC3CCC(C2)N3Cc2ccco2)c1` (stereo not given): the AC50 entry was “inactive”. Turning to `CN1[C@@H]2CC[C@H]1CC(O)C2` (stereo not given in full), the AC50 entry was “inactive”. For `Cn1cnc(CCN)c1`, the AC50 result is “inactive”. In the case of `C[C@@H](N)Cn1ccc2cc(F)c(Cl)cc21`, the AC50 was 0.0501 µM (active).

As to `NC(CCl)=N[C@H]1CN2CCC1CC2`, the activity, negative = inhibition is -4.08% [at 11.4 µM]. As for `C[C@H](NC(C)(C)C)C(=O)c1cccc(Cl)c1`, the AC50 result was “inactive”.

For `CC1(C)[C@@H]2CC[C@]1(C)CN(CCC[N+](C)(C)C)C2`, the activity, negative = inhibition is -6.81% [at 2.29 µM]. In the case of `O=P(O)(O)CCP(=O)(O)O`, the activity, negative = inhibition was 0.113% [at 11.4 µM].
